This is an account of results in PMC7862700, “An all-to-all approach to the identification of sequence-specific readers for epigenetic DNA modifications on cytosine”.

Test in all cases: DAPPL (digital affinity profiling via proximity ligation, sequencing); 10 mM Tris-HCl pH 7.5, 50 mM NaCl, 1 mM DTT, 4% glycerol, room temperature, 30 min; GST-TFs on glutathione beads, 16-mer random dsDNA library, 0.1% formaldehyde crosslink after washing; high values mean tight binding
Common to all, as to details: protein: recombinant; tags: N-terminal GST; dsDNA, one strand shown

Assay [1] has as its target T1, FLI1 (Homo sapiens, UniProt Q01543 1-452).
T1 sequence: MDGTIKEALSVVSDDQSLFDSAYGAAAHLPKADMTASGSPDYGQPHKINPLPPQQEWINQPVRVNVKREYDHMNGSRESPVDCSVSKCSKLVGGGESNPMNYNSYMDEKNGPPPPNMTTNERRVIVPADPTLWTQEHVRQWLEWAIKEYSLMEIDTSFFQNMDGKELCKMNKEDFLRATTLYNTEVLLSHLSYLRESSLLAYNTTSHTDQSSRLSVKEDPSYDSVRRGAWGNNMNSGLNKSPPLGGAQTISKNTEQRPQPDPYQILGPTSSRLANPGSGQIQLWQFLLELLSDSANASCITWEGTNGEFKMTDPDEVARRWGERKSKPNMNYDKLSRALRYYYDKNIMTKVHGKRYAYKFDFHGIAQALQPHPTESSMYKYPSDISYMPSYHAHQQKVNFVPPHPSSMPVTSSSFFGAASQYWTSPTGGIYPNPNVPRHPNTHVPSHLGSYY
Put shortly: (§1)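 Each value of binding signal is a hexamer's read frequency for a factor divided by the same hexamer's frequency in the tag-only sample. Barcoded, bead-captured GST fusions of human transcription factors made in yeast were pooled with that sample and incubated with 200 nmole of a random double-stranded 16-mer DNA library in Tris/NaCl/DTT/glycerol buffer at room temperature for 30 min. Washing, 0.1% formaldehyde crosslinking, proximity ligation, PCR and Illumina NextSeq500 sequencing followed.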

For assay [2], the target named is T2, ELK1 (Homo sapiens, UniProt P19419 1-428).
T2 sequence: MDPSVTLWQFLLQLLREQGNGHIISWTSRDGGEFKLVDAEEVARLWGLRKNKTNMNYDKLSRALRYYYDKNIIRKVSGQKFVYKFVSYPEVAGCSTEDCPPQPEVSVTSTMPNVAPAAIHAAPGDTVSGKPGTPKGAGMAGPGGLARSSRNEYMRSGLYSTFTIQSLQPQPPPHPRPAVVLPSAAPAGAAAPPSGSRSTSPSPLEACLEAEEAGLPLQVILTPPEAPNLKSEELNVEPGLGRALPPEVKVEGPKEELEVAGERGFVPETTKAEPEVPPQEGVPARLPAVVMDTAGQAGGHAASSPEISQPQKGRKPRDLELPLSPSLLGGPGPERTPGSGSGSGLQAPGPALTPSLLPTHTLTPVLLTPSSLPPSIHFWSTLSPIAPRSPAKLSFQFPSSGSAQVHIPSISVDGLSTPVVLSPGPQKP
Put shortly:
as §1

Assay [3] has as its target T3, GABPA (Homo sapiens, UniProt Q06546 1-454).
T3 sequence: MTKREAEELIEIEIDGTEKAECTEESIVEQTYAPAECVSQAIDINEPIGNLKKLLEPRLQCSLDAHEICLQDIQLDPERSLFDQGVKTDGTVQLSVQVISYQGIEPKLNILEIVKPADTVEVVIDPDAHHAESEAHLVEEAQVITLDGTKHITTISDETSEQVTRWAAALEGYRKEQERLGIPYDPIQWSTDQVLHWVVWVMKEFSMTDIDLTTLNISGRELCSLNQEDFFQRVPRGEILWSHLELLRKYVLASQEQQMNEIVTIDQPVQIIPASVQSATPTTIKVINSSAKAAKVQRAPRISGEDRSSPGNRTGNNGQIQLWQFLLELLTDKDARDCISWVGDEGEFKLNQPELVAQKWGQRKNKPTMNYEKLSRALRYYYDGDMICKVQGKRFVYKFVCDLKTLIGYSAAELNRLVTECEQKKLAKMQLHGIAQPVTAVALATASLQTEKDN
A digest of the protocol: as §1

In assay [4] the target is T4, ERG (Homo sapiens, UniProt P11308 1-479).
T4 sequence: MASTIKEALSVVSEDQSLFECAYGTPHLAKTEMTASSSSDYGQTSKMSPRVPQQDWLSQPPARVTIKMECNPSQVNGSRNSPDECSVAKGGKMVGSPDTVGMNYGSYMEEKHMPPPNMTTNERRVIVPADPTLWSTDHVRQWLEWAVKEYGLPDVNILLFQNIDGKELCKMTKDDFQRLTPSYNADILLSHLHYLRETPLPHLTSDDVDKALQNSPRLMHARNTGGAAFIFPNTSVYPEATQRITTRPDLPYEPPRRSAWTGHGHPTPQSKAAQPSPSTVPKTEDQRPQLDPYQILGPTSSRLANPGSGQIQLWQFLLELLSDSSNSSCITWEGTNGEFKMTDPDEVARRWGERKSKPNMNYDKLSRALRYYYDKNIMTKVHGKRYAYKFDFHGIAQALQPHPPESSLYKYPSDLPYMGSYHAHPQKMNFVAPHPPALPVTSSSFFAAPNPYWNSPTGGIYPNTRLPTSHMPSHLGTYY
A digest of the protocol:
as §1

Assay [5] has as its target ELF1 (Homo sapiens, UniProt P32519 1-619). Put shortly:
as §1

The target in assay [6] is T5, EHF (Homo sapiens, UniProt Q9NZC4 1-300).
T5 sequence: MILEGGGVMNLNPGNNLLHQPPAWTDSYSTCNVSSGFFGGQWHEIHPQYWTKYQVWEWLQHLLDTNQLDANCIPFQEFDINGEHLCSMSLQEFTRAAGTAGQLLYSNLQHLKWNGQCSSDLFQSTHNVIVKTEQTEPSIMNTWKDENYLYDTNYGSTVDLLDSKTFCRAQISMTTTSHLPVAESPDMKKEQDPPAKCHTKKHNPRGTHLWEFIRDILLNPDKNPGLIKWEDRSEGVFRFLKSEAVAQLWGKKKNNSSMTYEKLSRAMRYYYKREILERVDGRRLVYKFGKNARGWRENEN
Put shortly:
as §1

Assay [7] concerns the target SPI1 (Homo sapiens, UniProt P17947 1-270). Put shortly: as §1
Assay [8] has as its target SPIB (Homo sapiens, UniProt Q01892 1-262). A digest of the protocol: as §1
Assay [9] has as its target T6, ELK3 (Homo sapiens, UniProt P41970 1-407).
T6 sequence: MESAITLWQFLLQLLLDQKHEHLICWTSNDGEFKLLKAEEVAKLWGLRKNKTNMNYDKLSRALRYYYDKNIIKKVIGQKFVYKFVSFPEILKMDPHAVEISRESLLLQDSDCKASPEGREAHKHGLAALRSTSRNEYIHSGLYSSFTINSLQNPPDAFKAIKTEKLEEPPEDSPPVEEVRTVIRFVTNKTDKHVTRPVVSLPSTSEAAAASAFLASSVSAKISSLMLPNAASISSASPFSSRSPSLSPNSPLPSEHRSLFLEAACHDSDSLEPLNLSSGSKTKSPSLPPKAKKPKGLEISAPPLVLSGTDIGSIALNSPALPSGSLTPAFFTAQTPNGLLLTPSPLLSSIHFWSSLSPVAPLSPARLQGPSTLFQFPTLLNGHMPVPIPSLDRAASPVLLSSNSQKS
A digest of the protocol:
as §1

In assay [10] the target is T7, FEV (Homo sapiens, UniProt Q99581 1-238).
T7 sequence: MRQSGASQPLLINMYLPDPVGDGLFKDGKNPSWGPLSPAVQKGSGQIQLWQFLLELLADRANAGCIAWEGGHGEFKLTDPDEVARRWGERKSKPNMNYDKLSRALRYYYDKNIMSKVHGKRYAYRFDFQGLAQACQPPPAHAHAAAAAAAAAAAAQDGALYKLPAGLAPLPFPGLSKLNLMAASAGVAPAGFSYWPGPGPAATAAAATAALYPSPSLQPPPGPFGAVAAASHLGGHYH
A digest of the protocol: as §1

For assay [11], the target named is ETV5 (Homo sapiens, UniProt P41161 1-510). Put shortly: as §1
Sequence of ETV5 (P41161 whole entry): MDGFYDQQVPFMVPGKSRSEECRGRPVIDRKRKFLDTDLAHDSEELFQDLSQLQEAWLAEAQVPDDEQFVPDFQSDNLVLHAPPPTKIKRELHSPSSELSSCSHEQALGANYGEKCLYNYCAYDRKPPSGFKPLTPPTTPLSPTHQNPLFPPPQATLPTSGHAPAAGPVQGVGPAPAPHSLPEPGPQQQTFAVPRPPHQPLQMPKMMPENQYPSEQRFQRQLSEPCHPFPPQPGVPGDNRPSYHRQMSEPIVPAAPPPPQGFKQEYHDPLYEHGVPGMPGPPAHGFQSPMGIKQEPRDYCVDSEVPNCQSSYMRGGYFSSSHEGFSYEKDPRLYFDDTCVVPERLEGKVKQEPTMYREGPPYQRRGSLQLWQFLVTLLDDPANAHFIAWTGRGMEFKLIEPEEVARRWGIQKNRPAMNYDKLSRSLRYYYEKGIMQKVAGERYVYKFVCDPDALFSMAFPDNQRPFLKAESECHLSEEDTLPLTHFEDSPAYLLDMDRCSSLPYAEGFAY
Assay [12] deals with T8, SPIC (Homo sapiens, UniProt Q8N5J4 1-248).
T8 sequence: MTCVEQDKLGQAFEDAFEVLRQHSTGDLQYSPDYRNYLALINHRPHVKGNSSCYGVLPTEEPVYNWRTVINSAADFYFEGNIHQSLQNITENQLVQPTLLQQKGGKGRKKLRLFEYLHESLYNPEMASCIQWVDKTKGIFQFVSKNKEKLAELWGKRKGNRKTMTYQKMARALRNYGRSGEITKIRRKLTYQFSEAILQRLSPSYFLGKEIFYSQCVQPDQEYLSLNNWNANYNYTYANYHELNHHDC
A digest of the protocol:
as §1

The target in assay [13] is ELF4 (Homo sapiens, UniProt Q99607 1-663). Put shortly:
as §1

The target of assay [14] is T9, ELK4 (Homo sapiens, UniProt P28324-2 1-405).
T9 sequence: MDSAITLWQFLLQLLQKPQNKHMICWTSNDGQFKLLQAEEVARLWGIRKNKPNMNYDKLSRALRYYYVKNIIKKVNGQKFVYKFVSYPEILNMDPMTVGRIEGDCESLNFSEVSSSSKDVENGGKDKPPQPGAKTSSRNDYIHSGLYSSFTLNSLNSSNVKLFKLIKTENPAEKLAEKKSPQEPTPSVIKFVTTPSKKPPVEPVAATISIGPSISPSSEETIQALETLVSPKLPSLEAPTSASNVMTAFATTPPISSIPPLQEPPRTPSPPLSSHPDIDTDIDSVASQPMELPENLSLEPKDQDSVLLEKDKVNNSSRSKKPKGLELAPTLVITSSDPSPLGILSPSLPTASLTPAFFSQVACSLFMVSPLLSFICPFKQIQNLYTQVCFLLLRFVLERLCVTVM
Put shortly:
as §1

Assay [15] concerns the target T10, ETV2 (Homo sapiens, UniProt O00321 1-342).
T10 sequence: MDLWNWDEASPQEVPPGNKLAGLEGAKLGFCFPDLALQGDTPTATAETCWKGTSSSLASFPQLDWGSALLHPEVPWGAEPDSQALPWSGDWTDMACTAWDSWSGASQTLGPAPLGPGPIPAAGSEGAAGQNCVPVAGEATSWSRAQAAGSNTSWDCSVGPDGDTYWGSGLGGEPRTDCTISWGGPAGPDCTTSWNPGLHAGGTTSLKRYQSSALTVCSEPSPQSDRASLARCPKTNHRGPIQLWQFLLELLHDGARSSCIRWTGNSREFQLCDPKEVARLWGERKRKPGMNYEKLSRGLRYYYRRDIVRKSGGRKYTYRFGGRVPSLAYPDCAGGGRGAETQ
A digest of the protocol:
as §1

Assay [16] has as its target T11, ELF3 (Homo sapiens, UniProt P78545 1-371).
T11 sequence: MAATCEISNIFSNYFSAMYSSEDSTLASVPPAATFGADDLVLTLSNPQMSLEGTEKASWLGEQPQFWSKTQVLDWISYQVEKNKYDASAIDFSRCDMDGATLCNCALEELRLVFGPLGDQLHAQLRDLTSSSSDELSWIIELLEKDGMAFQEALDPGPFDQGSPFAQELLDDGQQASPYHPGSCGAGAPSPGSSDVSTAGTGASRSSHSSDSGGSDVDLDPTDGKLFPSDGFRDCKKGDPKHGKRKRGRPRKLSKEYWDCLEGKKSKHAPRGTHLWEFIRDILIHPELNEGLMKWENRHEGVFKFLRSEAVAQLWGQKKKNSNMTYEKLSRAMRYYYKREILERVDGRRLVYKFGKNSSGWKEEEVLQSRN
A digest of the protocol: as §1

For assay [17], the target named is ETV1 (Homo sapiens, UniProt P50549 1-477). A digest of the protocol: as §1
Sequence of ETV1 (P50549 whole entry): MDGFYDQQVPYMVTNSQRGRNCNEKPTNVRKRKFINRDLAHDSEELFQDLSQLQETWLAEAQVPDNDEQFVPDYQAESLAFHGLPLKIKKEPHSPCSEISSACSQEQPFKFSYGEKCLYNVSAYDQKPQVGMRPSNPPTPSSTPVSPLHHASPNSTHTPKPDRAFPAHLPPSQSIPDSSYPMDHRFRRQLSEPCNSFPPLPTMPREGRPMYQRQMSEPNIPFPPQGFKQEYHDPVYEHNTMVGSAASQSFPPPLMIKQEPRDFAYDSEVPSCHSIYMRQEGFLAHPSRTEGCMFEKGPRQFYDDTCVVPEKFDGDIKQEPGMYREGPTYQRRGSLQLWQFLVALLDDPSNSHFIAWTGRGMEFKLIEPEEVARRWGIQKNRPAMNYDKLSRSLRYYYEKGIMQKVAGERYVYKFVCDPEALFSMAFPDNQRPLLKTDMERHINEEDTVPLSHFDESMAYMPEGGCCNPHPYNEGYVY

Sequence of SPIB (Q01892 whole entry): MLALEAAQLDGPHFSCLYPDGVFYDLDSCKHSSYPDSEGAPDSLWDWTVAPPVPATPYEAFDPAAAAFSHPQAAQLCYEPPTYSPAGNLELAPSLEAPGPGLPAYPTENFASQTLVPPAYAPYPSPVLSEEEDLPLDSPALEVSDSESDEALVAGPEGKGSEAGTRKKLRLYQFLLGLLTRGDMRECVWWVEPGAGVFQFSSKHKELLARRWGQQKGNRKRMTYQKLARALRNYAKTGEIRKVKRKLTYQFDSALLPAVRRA
Sequence of ELF1 (P32519 whole entry): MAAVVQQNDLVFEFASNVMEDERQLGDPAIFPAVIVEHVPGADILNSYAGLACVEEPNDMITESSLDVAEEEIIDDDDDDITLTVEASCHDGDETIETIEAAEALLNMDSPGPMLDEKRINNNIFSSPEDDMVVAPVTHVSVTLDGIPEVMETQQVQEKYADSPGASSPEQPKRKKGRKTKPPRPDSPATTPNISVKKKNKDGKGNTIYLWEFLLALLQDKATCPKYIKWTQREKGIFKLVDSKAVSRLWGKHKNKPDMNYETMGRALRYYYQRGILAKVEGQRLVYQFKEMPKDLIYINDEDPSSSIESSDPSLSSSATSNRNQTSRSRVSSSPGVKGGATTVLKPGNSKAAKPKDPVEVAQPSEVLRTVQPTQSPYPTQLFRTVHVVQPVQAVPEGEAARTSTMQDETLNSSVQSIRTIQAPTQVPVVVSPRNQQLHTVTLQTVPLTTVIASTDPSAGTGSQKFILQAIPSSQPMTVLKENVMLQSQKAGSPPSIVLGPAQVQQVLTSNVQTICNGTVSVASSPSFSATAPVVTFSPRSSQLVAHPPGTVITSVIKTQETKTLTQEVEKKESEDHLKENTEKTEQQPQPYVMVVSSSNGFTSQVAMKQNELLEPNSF
Sequence of ELF4 (Q99607 whole entry): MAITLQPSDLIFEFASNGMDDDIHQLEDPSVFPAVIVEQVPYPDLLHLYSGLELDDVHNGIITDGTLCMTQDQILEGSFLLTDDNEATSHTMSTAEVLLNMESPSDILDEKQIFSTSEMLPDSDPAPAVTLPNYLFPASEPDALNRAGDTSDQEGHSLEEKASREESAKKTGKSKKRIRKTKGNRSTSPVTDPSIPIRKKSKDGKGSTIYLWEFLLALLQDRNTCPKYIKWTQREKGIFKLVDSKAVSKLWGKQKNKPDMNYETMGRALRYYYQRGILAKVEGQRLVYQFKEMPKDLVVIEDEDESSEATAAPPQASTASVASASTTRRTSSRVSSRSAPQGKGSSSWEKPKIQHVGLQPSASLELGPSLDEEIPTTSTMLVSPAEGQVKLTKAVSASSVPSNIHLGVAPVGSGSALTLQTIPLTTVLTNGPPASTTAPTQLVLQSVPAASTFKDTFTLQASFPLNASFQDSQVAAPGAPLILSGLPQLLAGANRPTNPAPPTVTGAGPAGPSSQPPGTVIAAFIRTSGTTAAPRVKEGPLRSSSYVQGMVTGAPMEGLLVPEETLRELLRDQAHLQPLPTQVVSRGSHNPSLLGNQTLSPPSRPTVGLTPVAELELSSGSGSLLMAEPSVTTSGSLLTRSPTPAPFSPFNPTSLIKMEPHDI

In the case of AAGTGC, the binding signal was 1.32 fold enrichment (6-mer frequency, TF over GST control) in [1]; 1.33 fold enrichment (6-mer frequency, TF over GST control) in assay [2]; 1.13 fold enrichment (6-mer frequency, TF over GST control) in assay [3]; 1.32 fold enrichment (6-mer frequency, TF over GST control) in assay [4]; 1.28 fold enrichment (6-mer frequency, TF over GST control) in assay [5]; 1.34 fold enrichment (6-mer frequency, TF over GST control) in assay [6]. Besides, the binding signal was 1.67 fold enrichment (6-mer frequency, TF over GST control) in assay [7]; 1.34 fold enrichment (6-mer frequency, TF over GST control) in assay [8]; 1.39 fold enrichment (6-mer frequency, TF over GST control) in assay [9]; 1.32 fold enrichment (6-mer frequency, TF over GST control) in assay [10]; 1.33 fold enrichment (6-mer frequency, TF over GST control) in [11]; 1.5 fold enrichment (6-mer frequency, TF over GST control) in assay [12]. The binding signal is 1.29 fold enrichment (6-mer frequency, TF over GST control) in [13]; 1.21 fold enrichment (6-mer frequency, TF over GST control) in [14]; 1.35 fold enrichment (6-mer frequency, TF over GST control) in [15]; 1.33 fold enrichment (6-mer frequency, TF over GST control) in assay [16]; 1.25 fold enrichment (6-mer frequency, TF over GST control) in [17].

Consider GAAACG, for which the binding signal is 1.17 fold enrichment (6-mer frequency, TF over GST control) in assay [1]; 1.26 fold enrichment (6-mer frequency, TF over GST control) in [2]; 1.2 fold enrichment (6-mer frequency, TF over GST control) in assay [3]; 1.38 fold enrichment (6-mer frequency, TF over GST control) in assay [4]; 1.18 fold enrichment (6-mer frequency, TF over GST control) in assay [5]; 1.19 fold enrichment (6-mer frequency, TF over GST control) in assay [6]. Further, the binding signal in [7] is 1.17 fold enrichment (6-mer frequency, TF over GST control); in assay [8], 1.25 fold enrichment (6-mer frequency, TF over GST control); in assay [9] it was 1.27 fold enrichment (6-mer frequency, TF over GST control); in assay [10], 1.36 fold enrichment (6-mer frequency, TF over GST control); in assay [11] it was 1.21 fold enrichment (6-mer frequency, TF over GST control); in assay [12] it was 1.19 fold enrichment (6-mer frequency, TF over GST control). Also, the binding signal in assay [13] was 1.14 fold enrichment (6-mer frequency, TF over GST control); in assay [14], 1.05 fold enrichment (6-mer frequency, TF over GST control); in [15], 1.28 fold enrichment (6-mer frequency, TF over GST control); in assay [16], 1.27 fold enrichment (6-mer frequency, TF over GST control); in [17], 1.29 fold enrichment (6-mer frequency, TF over GST control).
